Molecules are shown by their SMILES. About 5,700 (36%) of roughly 16,000 compounds were called active. Roughly 24% stayed inconclusive and do not appear here. The list shows a part of the results. Values without a mark were called inactive. Calls follow the shape of the dose curve; as a rule, active = well fitted curve in the direction sought with a large enough effect; inconclusive = small, poorly fitted or top-dose-only effect, or effect the other way; inactive = no such curve, though single readings can be large or run the other way.
% is scaled to controls: 0 for no effect and ±100 for the full control effect.

In this assay the target is Cytochrome P450 1A2 (Homo sapiens) (UniProt P05177). In words: Cytochrome panel assay with activity outcomes. The settings on record: recombinant CYP, pro-luciferin dealkylation, luminescence, p450-cyp1a2; series mostly up to 57.1 µM; activity, negative = inhibition: at the top concentration.
Chain of Cytochrome P450 1A2 (Homo sapiens) (P05177 whole entry, looked up): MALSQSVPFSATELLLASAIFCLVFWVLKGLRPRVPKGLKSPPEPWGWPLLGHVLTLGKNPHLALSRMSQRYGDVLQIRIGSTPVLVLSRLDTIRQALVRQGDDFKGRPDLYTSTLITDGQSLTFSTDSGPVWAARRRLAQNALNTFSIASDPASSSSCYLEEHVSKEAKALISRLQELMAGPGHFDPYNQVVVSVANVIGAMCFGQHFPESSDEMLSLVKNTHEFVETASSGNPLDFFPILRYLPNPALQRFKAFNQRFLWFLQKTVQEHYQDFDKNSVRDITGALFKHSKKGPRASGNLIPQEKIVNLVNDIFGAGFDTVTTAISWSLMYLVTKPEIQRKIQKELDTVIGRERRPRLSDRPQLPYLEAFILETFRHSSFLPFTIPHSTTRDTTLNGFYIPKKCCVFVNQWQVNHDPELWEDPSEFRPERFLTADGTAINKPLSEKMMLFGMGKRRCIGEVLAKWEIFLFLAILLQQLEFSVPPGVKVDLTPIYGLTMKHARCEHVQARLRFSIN
On to `C=CC[C@@H]1C=C[C@H](Oc2ccc(C)cc2)[C@H](COC(=O)NCc2cccc3ccccc23)O1`, for which the activity, negative = inhibition is -8.02% [at 11.4 µM]. On the same count and under the same terms, in the case of `O=C(c1cnccn1)N1CCC2(CC1)CN(c1ccncc1)C2` it was -0.142%. One may read the AC50 as the midpoint of the concentration-response curve, whichever way the signal moves. As for `CC(=O)NNc1nc2ccccc2s1`, the AC50 was 11.2 µM (active). The same measure, in the same setting: next, `Cn1c(=O)n(C)c2cc(/C=N/n3cnnc3)ccc21`: 6.31 µM (active). As for `CN1CCN(c2ncc3nc(-c4ccc(Cl)cc4)c(=O)n(Cc4cccs4)c3n2)CC1`, the AC50 was 10 µM (active).

With `CCC(C(=O)N1CCOCC1)n1c(C(=O)OC)cc2occc21` (centres undefined), the “activity, negative = inhibition” value was -2.3%.

`CNc1nc(-c2ccccc2C)nc2ccccc12`: the AC50 is 0.501 µM (active). With `O=[N+]([O-])c1cccc(-c2nc(-c3ccncc3)no2)c1`, the AC50 is 0.631 µM (active).

For `CNc1ncncc1-c1ccccc1C(F)(F)F`, the “activity, negative = inhibition” value is -17.8%. Consider `CC(C)(C)N(NC(=O)c1ccccc1)C(=O)c1cccc(C(=O)N(NC(=O)c2ccccc2)C(C)(C)C)c1`, for which the “activity, negative = inhibition” value is 2.94%. The same measure, in the same setting: next, `NCC[C@H](O)C(=O)N[C@H]1C[C@@H](N)[C@@H](O[C@H]2O[C@@H](CN)[C@@H](O)[C@@H](O)[C@@H]2O)[C@@H](O)[C@@H]1O[C@H]1O[C@@H](CO)[C@@H](O)[C@@H](N)[C@@H]1O`: -4.21% [at 25.6 µM].

Consider `COc1ccc2[nH]cc(CCNc3ncncc3-c3c(C)noc3C)c2c1`, for which the AC50 was 12.6 µM (active). For `COCCn1c(=O)c(-c2ccc(Cl)cc2)nc2cnc(OC)nc21`, the AC50 was 0.398 µM (active). Turning to `CC(C)(C)NC(=O)CSC(=Nc1ccc(F)cc1)NC#N`, the AC50 was 2.51 µM (active).

`CC(C)(C)NCC[C@@H](O)c1cc(C(F)(F)F)nc2c(C(F)(F)F)cccc12`: the activity, negative = inhibition is -9.91% [at 2.29 µM]. As to `CCn1c(C)nc2c1C(=O)c1ccccc1C2=O`, the AC50 was 0.447 µM (active).

With `O=C1c2ccccc2C(=O)N1CCCCN(C(=O)c1ccc([N+](=O)[O-])cc1)c1ccc(Cl)cc1`, the “activity, negative = inhibition” value was -16.4%. Regarding `COc1ccc(C(=O)c2cnc3ccccc3c2-c2ccccc2)cc1`, the AC50 is 15.8 µM (active).

`O=C(c1ccco1)N1CCC2(CC1)CN(c1ccccn1)C2`: the “activity, negative = inhibition” value was -2.55%. Same read-out and setting: in the case of `Nc1[nH]c(=O)nc2c1ncn2[C@H]1O[C@@H](CO)[C@@H](O)[C@@H]1O` it was -0.635% [at 11.4 µM].

On to `CCCCNC(=O)C1CCN(Cc2ccccn2)CC1`, for which the “activity, negative = inhibition” value is 5.66%.

With `Cc1noc(C)c1-c1ccc2ncnc(N3CCOCC3)c2c1`, the AC50 was 12.6 µM (active). In the case of `CCn1c(SCc2cccc(C)c2)nnc1-c1ccc(C)cc1`, the concentration at half-maximal activity (AC50) was 17.8 µM (active). Consider `Cc1ccc(Nc2nc(-c3c(C)nc4ncccn34)cs2)cc1`, for which the AC50 is 3.16 µM (active).

Take `CC(=O)[C@@H]1[C@@H]2C(=O)N(C3CCCCC3)C(=O)[C@@H]2C2c3ccccc3C=CN21` (some centres undefined): the AC50 is 15.8 µM (active).

Regarding `CC(=O)c1cc2c(cc1NC(=O)CCCC(=O)O)OCO2`, the “activity, negative = inhibition” value is -28%.

Regarding `NC(N)=NC(N)=Nc1c(F)c(F)c(F)c(F)c1F`, the activity, negative = inhibition is 10.9% [at 2.29 µM]. Turning to `CS(=O)(=O)N1CCC2(CC1)CN(c1cccc(-c3ccccc3)c1)C2`, the AC50 is 5.01 µM (active). For `CCn1c(-c2nonc2NC(=O)c2ccccc2)nc2ccccc21`, the AC50 was 0.891 µM (active).

`CN(C)C(=O)c1ccc(-c2cncnc2N2CCNCC2)cc1`: the “activity, negative = inhibition” value is 0.554%. As for `CN(C)c1ncc2nc(-c3ccc(Cl)cc3)c(=O)n(C)c2n1`, the AC50 is 1.58 µM (active). The same measure, in the same setting: in the case of `Cc1cccc(CNc2ccnc(-c3ccccc3Cl)n2)c1` it was 1.58 µM (active). Consider `CCN1CCN(c2nn3c(=O)c4ccccc4nc3c3ccccc23)CC1`, for which the AC50 was 6.31 µM (active).

In the case of `CCCCCCCCCCCCC/C=C\[C@@H](O)[C@H](CO)NC(C)=O`, the AC50 was 20 µM (active). For the compound `CCCc1nnc(SCC(=O)N2C(C)CCCC2C)n1CCCOC` (centres undefined), the “activity, negative = inhibition” value is 3.47%. As to `NC(=O)NC(=O)[C@H]1CCCC[C@@H]1C(=O)O`, the activity, negative = inhibition is -6.09% [at 11.4 µM]. Same read-out and setting: in the case of `CCOc1cc(/C=N/NC(=O)CN2CCCCC2)ccc1OCc1ccccc1` it was -28.3%.

Take `CCOC(=O)/C(C#N)=C\N(C)C`: the “activity, negative = inhibition” value is -18.7%. Turning to `COc1cc(N)c(Cl)cc1C(=O)CCC1CCN(CCNS(C)(=O)=O)CC1`, the “activity, negative = inhibition” value is -13.3%. As for `COc1cccc(C2=NOC(C(=O)Nc3ccc(OC)c(OC)c3)C2)c1` (centres undefined), the AC50 was 10 µM (active).

As to `CC(=O)Nc1ccc(NC2=Nc3ccccc3N3C2=Nc2c(c(C)nn2-c2ccccc2)C3c2ccccc2)cc1` (centres undefined), the “activity, negative = inhibition” value was 4.37%. In the case of `COc1ccc(C(=O)N2CCC3(CC2)CCN(c2ncccn2)CC3)cc1`, the “activity, negative = inhibition” value is -11.8%. As to `CO[C@@H]1COC(=O)C/C=C\[C@@H](C)COC(=O)[C@H](Cc2ccccc2)NC(=O)C/C=C\[C@H]1C`, the “activity, negative = inhibition” value was 5.59% [at 11.4 µM]. Consider `Cc1[nH]c2ccccc2c1-c1cc(-c2cc(-c3c(C)[nH]c4ccccc34)on2)no1`, for which the AC50 was 0.398 µM (active). `CCCCNC(=O)C1CC(=O)N(CCC(C)C)C1` (centres undefined): the “activity, negative = inhibition” value was -12.7%. `COc1ccc(C2=CSC(/N=C/c3ccc(F)cc3)=NN2)cc1`: the AC50 was 2.82 µM (active). Consider `COc1cc2c(cc1OC)[C@H](c1ccccc1)CN(C)CC2`, for which the “activity, negative = inhibition” value is -1.36%. Still for that read-out and setting: next, `O=C1[C@@H]2[C@H]3[C@H](O)[C@H](O)C/C(=N/OC[C@@H](O)COCc4ccco4)[C@H]3CC[C@H]2C(=O)N1c1ccc(F)cc1F`: 0.735% [at 11.4 µM]; `CO[C@]1(NC(=O)Cc2cccs2)C(=O)N2C(C(=O)O)=C(COC(N)=O)CS[C@H]21`: 1.9% [at 25.6 µM].
